High-throughput results from PubChem BioAssay.
D2 PAM-1 – HTS Assay for Positive Allosteric Modulators of the Human D2 Dopamine Receptor: Primary Screen for Potentiators; HEK293 T-REx D2, calcium flux, EC20 dopamine potentiation; 340,000 tested, 0.34% active; potentiation, % at 10 µM; AID 485347, 2010; D(2) dopamine receptor (Homo sapiens), P14416;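 active = potentiation over 3 SD above the plate norm, cut at about 30% in these data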; also: 0% is about no effect
Target sequence (P14416 whole entry, looked up): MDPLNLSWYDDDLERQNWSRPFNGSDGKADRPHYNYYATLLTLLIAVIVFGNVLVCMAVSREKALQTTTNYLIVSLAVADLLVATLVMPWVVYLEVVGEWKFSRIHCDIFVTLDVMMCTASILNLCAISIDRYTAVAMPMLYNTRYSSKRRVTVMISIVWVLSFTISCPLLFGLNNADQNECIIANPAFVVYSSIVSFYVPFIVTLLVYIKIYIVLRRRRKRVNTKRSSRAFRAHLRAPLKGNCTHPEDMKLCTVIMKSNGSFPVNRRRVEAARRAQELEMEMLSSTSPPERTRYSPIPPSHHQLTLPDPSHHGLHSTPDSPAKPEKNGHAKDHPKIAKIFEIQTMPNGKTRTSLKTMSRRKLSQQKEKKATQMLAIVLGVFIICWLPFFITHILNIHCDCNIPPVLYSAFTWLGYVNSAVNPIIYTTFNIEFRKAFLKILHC
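Tetracycline-induced HEK293 T-REx cells force-coupled to calcium signalling expressed D2; compounds were pin-added after a 10 s baseline, read kinetically 180 s, then an EC20 dopamine challenge followed with a further 180 s calcium read.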
D2 PAM-2 – Beta-Arrestin HTS for Positive Allosteric Modulators of the Human D2 Dopamine Receptor: Potentiators | DiscoveRx D2 beta-arrestin cells, luminescence, 90 min; 100% = 57 uM dopamine signal | potentiation, % (concentration not given with the values) | 360,000 tested, 0.23% active; in the data active = potentiation above about 50%; inconclusive = mostly about 30% to 49%
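D2 cells co-treated with compound plus 50 nM dopamine (EC20) for 90 min at 37 deg C to detect potentiation. Beta-arrestin recruitment was read as enzyme-fragment luminescence after 1 h at ambient temperature. Full response was set by 57 uM dopamine.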
D2 antagonist – HTS Assay for Allosteric Antagonists of the Human D2 Dopamine Receptor: Primary Screen for Antagonists; HEK293 TREx D2 cells, calcium flux, dopamine EC80; inhibition, % at 10 µM; 340,000 tested, 2% active; AID 485344, 2010; in the data active = inhibition above about 30%; inactive = below that, where a call was filed; also: 0% is about no effect
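Overnight-induced (tetracycline, 30 C) HEK293 T-REx cells carrying force-coupled D2 receive a no-wash calcium dye, then compound, then EC80 dopamine at 180 s; signals are read kinetically throughout.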
D2 ag-1 – Beta-Arrestin HTS for Positive Allosteric Modulators of the Human D2 Dopamine Receptor: Agonists. D(2) dopamine receptor (Homo sapiens), P14416. DiscoveRx PathHunter D2 beta-arrestin, luminescence, 90 min; 100% = 57 uM dopamine signal. activation, % (concentration not given with the values). 360,000 tested, 0.084% active. AID 624465, 2012; in the data active = activation above about 40%; inconclusive = between about 15% and that limit
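Agonist mode: compounds alone added to overnight-plated D2 PathHunter cells for 90 min at 37 C, with 57 uM final dopamine (EC100) defining full response. Beta-arrestin recruitment detected by chemiluminescent reagent, read after 1 h at ambient temperature.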
D2 ag-2 – HTS Assay for Allosteric Agonists of the Human D2 Dopamine Receptor: Primary Screen for Agonists; 340,000 tested, 0.53% active; D(2) dopamine receptor (Homo sapiens), P14416; activation, % at 2 µM; HEK293 T-REx D2 cells, calcium flux agonist mode;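 active = activation over 3 SD above normal in the single-dose calcium agonist read, cut at about 30% in these data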; also: 0% is about no effect
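Calcium-flux readout, 1 cycle/sec over 180 s following compound pin transfer, in inducible HEK293 Trex D2 cells (force-coupled); dopamine controls included. Positive calcium responses during this window marked compounds as potential agonists.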
D3 ag – qHTS of D3 Dopamine Receptor Agonist: D3 Dopamine Receptor B-arrestin Agonist Confirmatory Assay; shares compounds with D2 ag-2; DiscoveRx D3 beta-arrestin cells, luminescence, 90 min; Potency, µM (doses to about 76.9 µM), without a hit: at the top dose activation, actives largely listed as activators; 2,300 tested, 4% active;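 also: potency is read from the fitted curve at half-maximal effect; 100% = dopamine control response; nearly all actives have a fitted effect of over 70% in size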
D2 ag-3 – qHTS of D3 Dopamine Receptor Agonist: D2 Dopamine Receptor B-arrestin Agonist Counterscreen; 2,300 tested, 5.9% active; AID 720507, 2013; DiscoveRx PathHunter D2 beta-arrestin, luminescence, 90 min; response scale: percent relative to full dopamine signal; Potency, µM (doses to about 76.9 µM), for the others: top-dose activation, actives largely listed as activators; shares compounds with D2 ag-2; also: potency is read from the fitted curve at half-maximal effect; % of control where 0% means no effect; nearly all actives have a fitted effect of over 70% in size
* hit, by the source's call; u = inconclusive; x = no result shown. A selection: hits, their analogues and other compounds. The true share with any hit is near 2.4%. Unless noted, calls follow the shape of the dose curve; as a rule, active = well fitted activation curve with a large enough effect; inconclusive = small, poorly fitted or top-dose-only effect; inactive = flat fitted curve, though single readings scatter.

SMILES	D2 PAM-1	D2 PAM-2	D2 antagonist	D2 ag-1	D2 ag-2	D3 ag	D2 ag-3
Cc1cccc(-c2nnc(C3CCN(S(=O)(=O)c4cccc(Cl)c4)CC3)o2)c1	13	x	x	x	0	x	x
CC1CCN(CCc2nc3cc(NC(=O)Nc4ccccc4)ccc3n2C)CC1	-14	-12	-38	2	1	x	x
CCn1cc(C(=O)N2CCN(c3ccc(F)cc3)CC2)c(=O)c2cc(S(=O)(=O)N3CCOCC3)ccc21	14	x	x	x	0	x	x
O=C(Nc1ccc(OC(F)(F)F)cc1)c1cnc2n(c1=O)CCS2	6	-3	-4	-3	0	x	x
COc1ccc(/C=C2\CCCC3C2=NN(C(=O)CSc2ncn[nH]2)C3c2ccc(OC)cc2)cc1 (stereo not drawn)	-16	-9	5	6	0	x	x
CC1(C)CC(NCCN2CCN(C3=CC(=C(C#N)C#N)CC(C)(C)C3)CC2)=CC(=C(C#N)C#N)C1	20	-8	-1	-2	-1	x	x
CC(C)=CC(=O)N1CC[C@@H](N2CCN(c3ccccc3F)CC2)[C@H](O)C1	-15	6	46*	43*	80*	21%	u
Cc1nc(C)c(CCNS(=O)(=O)c2ccc(C)c(C)c2)s1	-2	x	x	x	0	x	x
Cc1cc(OCC(=O)Nc2ccc(-c3nc4cc(Cl)ccc4o3)cc2)cc(C)c1Cl	0	x	x	x	0	x	x
COc1ccccc1NC(=O)N1CCN(c2ccccc2F)CC1	x	-12	x	-1	x	x	x
Oc1cc2c(c(Cl)c1O)CCNCC2c1ccccc1 (stereo not drawn)	x	4	x	9	x	x	x
CCc1nc2ccc(C(=O)NCCc3ccc(OC)c(OC)c3)cc2nc1CC	3	8	-1	4	0	x	x
CCOc1ccccc1N1CCN(Cc2ccc(Br)s2)CC1	-25	-5	x	2	x	-6%	4%
CCOC(=O)N1CCC(NC(=O)Cc2ccccc2)CC1	-3	-16	-1	-5	0	x	x
COc1ccc(-n2c(C)cc(C)c(C(C)=O)c2=S)cc1	-19	1	1	-1	54*	-4%	-2%
COc1cccc(CNC(=O)c2nc(Cn3nc(C)c(Br)c3C)no2)c1	2	x	x	x	1	x	x
Cc1ccc(NC2=NCC(=O)N2Cc2cccs2)cc1C	x	1	x	-4	x	1%	2%
c1ccc(C2CCC(N3CCN(c4ccccc4)CC3)CC2)cc1 (stereo not drawn)	-20	-29	-4	-3	64*	4%	9%
CCOC(=O)N1CCN(Cc2c(NC(=O)c3ccco3)sc(C)c2C)CC1	x	-4	7	4	0	x	x
CCCCOC(=O)c1ccc(NC(=O)c2cnc3n(c2=O)CCS3)cc1	-1	14	4	1	0	10%	17%
COc1cccc(-n2ccn(CC(=O)c3ccc(F)cc3)c(=O)c2=O)c1	-6	x	x	x	1	x	x
CCn1c2c(c(=O)n3ncc(C(=O)N4CCN(c5ccc(Cl)cc5)CC4)c13)CN(Cc1ccc(OC)cc1)CC2	4	x	x	x	1	x	x
COc1ccc(C2(NC(C)=O)CCN(C(=O)CCC(=O)O)CC2)cc1	-11	-1	-1	0	51*	-7%	-2%
COCc1c(C(=O)N2CCN(Cc3ccc4c(c3)OCO4)CC2)oc2ccccc12	-21	16	70*	46*	70*	15%	10µM*
CCN1CCc2c(C#N)c(N3CCCCC3)nc(NCc3ccccc3)c2C1	-22	-28	11	-2	0	x	x
SMILES	D2 PAM-1	D2 PAM-2	D2 antagonist	D2 ag-1	D2 ag-2	D3 ag	D2 ag-3
C=CC[n+]1c(-c2ccc(Cl)cc2Cl)csc1Nc1c(C)n(C)n(-c2ccccc2)c1=O	-16	-28	49*	-7	57*	-48%	-10%
O=C(NCCN1CCN(c2ccccc2)CC1)C1CCCN(S(=O)(=O)c2cnc[nH]2)C1 (stereo not drawn)	-25	74*	76*	u	74*	u	u
O=C(OCCc1cc2ccccc2c(=O)o1)c1ccc(C(F)(F)F)cc1	23	-7	2	-2	0	-5%	0%
O=C(Nc1ccccc1C(F)(F)F)C(O)(c1ccccc1)C1CCCCC1 (stereo not drawn)	-8	-10	3	-3	1	-12%	-2%
CCOC(=O)C1(C)CCCN1C(=O)c1ccc(OC)c(OC)c1 (stereo not drawn)	x	-9	x	-2	x	x	x
O=C(c1ccco1)N1CCN(CCCCOc2ccc(F)cc2)CC1	x	12	x	u	x	1µM*	u
COc1ccccc1N1CCN(CC(O)COc2ccc(S(=O)(=O)N3CCOCC3)cc2)CC1 (stereo not drawn)	-17	-19	92*	u	71*	-6%	u
O=C(O)[C@@H]1[C@H]2C[C@H]3c4[nH]c5ccccc5c4CCN3C[C@@H]2CC[C@@H]1O	-13	-29	68*	0	41*	8%	u
O=C(CN1C(=O)COc2ccc(S(=O)(=O)N3CCCC3)cc21)NCCc1ccc(Cl)cc1	-14	x	x	x	0	x	x
Cc1cccc(N2CCN(Cc3cn(C)nc3-c3ccccc3F)CC2)n1	-24	-7	30*	u	51*	1%	17%
CCOC(=O)c1c(NC(=O)c2cc(-c3cccc(Cl)c3)on2)sc(C(C)=O)c1C	-10	x	x	x	0	x	x
CCCCNC(=O)C1CCN(c2nc3ccc(C)cc3[nH]2)CC1	6	x	x	x	0	x	x
CCC(=O)N1CCc2cc(S(=O)(=O)CCC(=O)Nc3ccc(CC)cc3)ccc21	0	-1	2	0	1	x	x
CCCCN1CCNC[C@@H]1Cc1ccccc1	-11	-11	2	-5	0	x	x
O=C(Nn1cnc2ccccc2c1=O)c1ccc(Br)cc1	-12	-2	26	0	43*	29%	10%
CN1CCCN(CC(O)COCc2cccs2)CC1 (stereo not drawn)	4	-6	-4	0	0	x	x
